Source: PubChem BioAssay
KLK7 zymogen act: activators of human kallikrein-7 zymogen | P49862 | purified proKLK7, EDANS-DABCYL substrate fluorescence; 100% is mature enzyme control, 0% vehicle | activation, % at 7 µM | 370,000 tested, 0.9% active | AID 652039;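 active = activation above the mean of all tested compounds plus 3 SD, computed per campaign excluding outliers beyond control limits, cut at about 13% in these data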
Target sequence (P49862 whole entry, looked up): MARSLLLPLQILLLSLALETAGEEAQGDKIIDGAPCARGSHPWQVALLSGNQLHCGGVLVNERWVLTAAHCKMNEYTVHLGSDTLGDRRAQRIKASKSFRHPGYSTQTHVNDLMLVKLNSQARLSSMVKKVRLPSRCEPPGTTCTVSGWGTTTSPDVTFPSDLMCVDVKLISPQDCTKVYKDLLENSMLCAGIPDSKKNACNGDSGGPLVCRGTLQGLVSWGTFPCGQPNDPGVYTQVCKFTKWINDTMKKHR
MBD2 inh: MBD2-methylated oligo binding inhibition; inhibition, % at 4.4 µM; 370,000 tested, 0.31% active; TR-FRET, MBD2 binding to methylated oligonucleotide; Q9UBB5; in the data active = inhibition above about 13%
Rin1 Abl inh: blocks binding of human Rin1 to Abl. P00519+Q13671. TR-FRET Rin1/Abl binding, biochemical. inhibition, % at 7.35 µM. 360,000 tested, 0.4% active; in the data active = inhibition above about 5%, passing the limit was not always enough
UHRF1 binding: UHRF1 methyl-DNA binding inhibition; UHRF1 binding to methylated oligo, TR-FRET; 370,000 tested, 0.75% active; Q96T88; AID 687016; inhibition, % at 4.4 µM;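 also: UHRF1 SRA domain binding a hemimethylated CpG hairpin DNA probe; 0% = median of test compound wells and 100% = reference inhibitor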
LEDGF integ inh: blocks HIV-1 LEDGF/p75-dependent DNA integration. AID 743269. inhibition, % at 3.7 µM. 370,000 tested, 0.64% active. TR-FRET IN-LEDGF/p75 DNA integration, Eu/Cy5;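 active = inhibition above the screen-wide mean plus 3 SD, cut at about 13% in these data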;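 also: signal is the Cy5 over europium emission ratio at 671 and 618 nm; 0% = plate median of compound wells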
Neddyl block: blocks human cullin neddylation; 360,000 tested, 0.58% active; P61081+Q13564; calls only at 25 µM; TR-FRET cullin neddylation, biochemical; in the data active = inhibition above about 36%
UHRF1 DNA bind: counter-screen for MBD2 inhibitors: human UHRF1 methylated DNA binding inhibitors | 1,000 tested, 25% active | UHRF1 binding to methylated oligonucleotide, TR-FRET | shares compounds with MBD2 inh | inhibition, % at 4.4 µM;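 also: UHRF1 SRA domain binding a labeled hemimethylated CpG hairpin DNA; 0% = vehicle only and 100% = reference inhibitor with vehicle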
MBD2 DBD conf: MBD2-DBD methyl-DNA binding inhibition, TR-FRET confirmation | AID 720531 | TR-FRET MBD2-DBD binding to methylated oligonucleotide | 1,000 tested, 26% active | shares compounds with MBD2 inh | inhibition, % at 4.4 µM; in the data active = inhibition above about 14%
An asterisk follows results filed as active; i = inactive; / = no result given. Hits are enriched below; roughly 3.1% of the tested compounds scored in any of these assays. Rule as the data show it, unless noted: active = inhibition above about 21%; inactive = the rest.

SMILES	KLK7 zymogen act	MBD2 inh	Rin1 Abl inh	UHRF1 binding	LEDGF integ inh	Neddyl block	UHRF1 DNA bind	MBD2 DBD conf
O=S1(=O)CCOCCCN1Cc1cccc(C(F)(F)F)c1	1	-3	1	-2	1	i	/	/
C[C@H](NS(=O)(=O)c1ccccc1F)C(=O)OCC(=O)N1CCc2ccccc21	0	17*	-2	-1	-3	i	7	2
Cc1ccc(-c2ccc(CCC(=O)O)n2Cc2ccco2)cc1	0	88*	2	0	-1	i	10	5
CN=c1scc(-c2cccs2)n1/N=C/c1ccccc1O	-27	0	2	0	-3	i	/	/
c1cc2c3c(cccc3c1)C(N1CCCCC1)=N2	/	/	-7	/	/	i	/	/
Cc1nn(-c2ccccc2)c(C)c1/C=N/NC(=O)c1ccccc1O	1	1	1	-3	3	i	/	/
O=C(O)C1CCN(Cc2oc(CO)cc(=O)c2O)C1 (configuration not stated)	0	-6	6	0	5	i	/	/
O=C(CCCN1C(=O)/C(=C\c2ccco2)SC1=S)Nc1ccc(O)cc1C(=O)O	-1	27*	0	93*	63*	i	45*	16*
Cc1ccc(-c2c(C)c(-c3ccc(F)cc3)nc(N)c2C#N)o1	-10	19*	3	-3	2	/	-1	5
C[C@H]1CN([C@@H](C)CO)C(=O)CCCn2nncc2CO[C@H]1CN(C)S(=O)(=O)c1ccc(-n2cccn2)cc1	1	16*	0	1	-1	i	3	3
O=c1oc2cc(OCc3ccc(F)cc3F)ccc2cc1-c1ccccn1	-3	-2	-2	-1	-3	/	/	/
COc1ccc(NS(=O)(=O)c2ccc(SC)cc2)c(OC)c1	0	17*	3	23*	2	i	5	3
CSc1nc2ccccc2n1Cc1cccc([N+](=O)[O-])c1	-1	16*	1	-2	-1	i	6	0
NC(=O)/C(=C/c1ccco1)NC(=O)c1ccc(Br)o1	0	-5	-2	-3	2	i	/	/
CCOC(=O)c1c(NC(=O)c2ccc(S(=O)(=O)N3CCOCC3)cc2)sc2c1CCN(C(C)C)C2	-5	20*	-3	25*	0	i	34*	27*
COc1ccc(NC(=O)[C@@H]2CC=C[C@@H]3CCN(C4CCCCC4)C(=O)[C@@H]32)cc1	1	64*	1	-2	2	i	7	1
NC(=O)C1=C(N)c2ccccc2C1c1ccccc1 (configuration not stated)	2	32*	-3	1	-5	/	2	1
NC(=O)C1=C[C@@H](c2csc3ccccc23)C[C@@H](OCCCCO)O1	-1	15*	-2	-5	4	i	0	1
COc1cc(OC)cc(-n2c3nc4ccccc4nc3c3c(=O)n(CC4CCCO4)cnc32)c1 (configuration not stated)	-13	0	/	4	-1	/	/	/
CCOc1ccc(NC(=O)CN2CCCC2c2cccs2)cc1S(=O)(=O)N1CCCC1 (configuration not stated)	0	42*	4	-1	2	i	7	2
COc1ccc(CCNC(=O)c2ccc(Cl)cc2)cc1OC	0	0	-2	-2	2	i	/	/
COCCCN1C(=O)[C@H](CC(=O)N2CCCC2)[C@]2(C(=O)OC)CCCCC=C12	0	4	/	-4	-2	/	/	/
CCOC(=O)N1CCN(C(=O)C[C@H]2C[C@@]3(C(=O)OC)C(=C[C@H](COCc4ccccc4)O[C@@H]3C)N(Cc3cccc4ccccc34)C2=O)CC1	0	-3	/	-2	-3	/	/	/
O=C(c1cccc(Cl)c1)N1CCCc2ccccc21	0	-2	0	4	5	i	/	/
Nc1nonc1C(=O)NCCNC(=O)c1cccc(Cl)c1	0	-5	1	-1	-2	i	/	/
SMILES	KLK7 zymogen act	MBD2 inh	Rin1 Abl inh	UHRF1 binding	LEDGF integ inh	Neddyl block	UHRF1 DNA bind	MBD2 DBD conf
Cn1ncc(N=Cc2ccc([N+](=O)[O-])cc2)c1C(=O)Nc1ccccc1	0	-5	4	2	-2	i	/	/
Cc1ccc(C(=O)NCc2ccc3c(c2)OCO3)c(Cl)c1	0	15*	2	22*	-4	i	6	5
CC(=O)N1CCc2nc3ccccc3cc21	9	1	-2	-5	1	i	/	/
Cc1ccc(S(=O)(=O)Nc2ccccc2C=Nc2cccc(C)c2C)cc1	-5	-3	-4	-2	11	i	/	/
Cc1ccc(OCCC(=O)OCC(=O)NC(=O)c2ccccc2)cc1	1	0	-4	2	-3	i	/	/
CN(C)/C=N/c1nc2nccc(-c3ccccc3)n2n1	12	6	5	0	-3	/	/	/
COc1cc2c(c(OC)c1OC)-c1ccc(OC)c(=O)cc1[C@@H](NC(C)=O)CC2	0	0	-3	-2	-2	i	/	/
O=C(NC1CCCCCC1)C1CCC(CNS(=O)(=O)c2ccc(Br)s2)CC1 (configuration not stated)	0	14*	-1	23*	-1	i	4	2
CC[C@]12c3[nH]c4ccc(Cl)cc4c3CCN1C(=O)[C@@H](CC(=O)NCCc1ccccn1)C[C@@H]2C(=O)N1CCN(C(=O)c2ccco2)CC1	0	1	2	1	3	i	/	/
CC1(C)S[C@@H]2[C@H](NC(=O)C(C(=O)O)c3ccccc3)C(=O)N2[C@H]1C(=O)O (some centres not stated)	/	/	0	/	/	i	/	/
O=S1(=O)CC(N2CCC(c3ccccc3)CC2)CN1Cc1cn(Cc2ccc(C(F)(F)F)cc2)nn1 (configuration not stated)	1	0	/	2	0	/	/	/
COc1ccc(NC(=O)C(c2ccccc2)n2c(=O)c(-c3cc4ccccc4[nH]3)nc3ccccc32)cc1 (configuration not stated)	-53	-5	/	-1	3	/	/	/
Cc1c(NC(=O)c2cc3c(=O)n4ccccc4nc3s2)c(=O)n(-c2ccccc2)n1C	0	-1	0	-3	-4	i	/	/
O=C(NC(=S)Nc1nc(-c2ccc(Br)cc2)cs1)c1cccnc1	1	16*	-4	-3	2	i	6	1
COc1ccc(-c2nn(C)c3sc(C(=O)NCCN(C)C)cc23)cc1OC	-2	18*	1	28*	-6	i	29*	25*
Cc1cc(C)c(C#N)c(SCC(=O)Nc2cccc(S(=O)(=O)N3CCCC3)c2)n1	-1	2	-144	-1	1	i	/	/
